Laboratory results from PubChem BioAssay AID1159580 (chemical genetic matrix, 2015).
Hit rate of the full screen: of about 5,500 compounds, about 2,000 (36%) were called active. Not shown: some 18% with an inconclusive outcome. This is one part of the list. A number with no mark means an inactive call. Rule as the data show it: active = normalized growth mostly below about 0.91 (no sharp cut-off); inconclusive = no clear call, values can overlap the other calls; inactive = mostly above about 0.92.

Test: chemical genetic growth profiling, strain panel (AID 1159580);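 also: tested at 20 µM; growth read once vehicle control cultures reached saturation at 30 °C; 1 = growth at the plate median or of vehicle wells; lower values mean less growth of the strain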
Conditions: S. cerevisiae deletion strains, growth OD
[1] = locus YAL013W, strain DEP1, active compounds read low
[2] = locus YNL153C, strain GIM3, active compounds read low
[3] = locus YPL055C, strain LGE1, active compounds read low
[4] = locus YCL061C, strain MRC1, active compounds read low
[5] = locus YHR030C, strain SLT2, active compounds read low
[6] = locus YJL187C, strain SWE1, active compounds read low

## N[C@@]1(C(=O)O)CC[C@@H](C(=O)O)C1
[1]
  normalized growth: 1.02
Locus YAL040C, strain CLN3, active compounds read low
  normalized growth: 1.01
Locus YCL061C, strain MRC1 (second series), active compounds read low
  normalized growth: 1
Locus YDR363W, strain ESC2, active compounds read low
  normalized growth: 1.04
Locus YER002W, strain NOP16, active compounds read low
  normalized growth: 1.01
Locus YGR229C, strain SMI1, active compounds read low
  normalized growth: 1.03
[2]
  normalized growth: 1
Locus YNL175C, strain NOP13, active compounds read low
  normalized growth: 1.01
Locus YNL197C, strain WHI3, active compounds read low
  normalized growth: 1.02
Locus YNL224C, strain SQS1, active compounds read low
  normalized growth: 1.02
Locus YOR083W, strain WHI5 (second series), active compounds read low
  normalized growth: 1.01
[3]
  normalized growth: 1.02

## N#C/C(=C\Nc1ccc2c(c1)OCCO2)S(=O)(=O)c1ccc(C(F)(F)F)cn1
[1]
  normalized growth: 0.985
Locus YBR229C, strain ROT2, active compounds read low
  normalized growth: 1
[4]
  normalized growth: 1.03
Locus YDL101C, strain DUN1, active compounds read low
  normalized growth: 0.995
Locus YDL134C, strain PPH21, active compounds read low
  normalized growth: 1
Locus YDR150W, strain NUM1, active compounds read low
  normalized growth: 1.01
Locus YEL061C, strain CIN8, active compounds read low
  normalized growth: 0.974
Locus YGR078C, strain PAC10, active compounds read low
  normalized growth: 1.02
[5]
  normalized growth: 0.593 (active)
Locus YHR087W, strain rtc3, active compounds read low
  normalized growth: 1.01
[6]
  normalized growth: 0.733 (active)
Locus YJR043C, strain POL32, active compounds read low
  normalized growth: 1.02
Locus YJR075W, strain HOC1, active compounds read low
  normalized growth: 1.02
Locus YKL190W, strain CNB1, active compounds read low
  normalized growth: 0.98
Locus YLR039C, strain RIC1, active compounds read low
  normalized growth: 1.02
Locus YLR058C, strain SHM2 (second series), active compounds read low
  normalized growth: 1
Locus YLR085C, strain ARP6, active compounds read low
  normalized growth: 0.742 (active)
Locus YLR262C, strain YPT6, active compounds read low
  normalized growth: 1.01
Locus YML094W, strain GIM5, active compounds read low
  normalized growth: 0.906
Locus YMR219W, strain ESC1, active compounds read low
  normalized growth: 0.993
Locus YMR263W, strain SAP30, active compounds read low
  normalized growth: 1.02
[2]
  normalized growth: 1.02
Locus YNL298W, strain CLA4 (second series), active compounds read low
  normalized growth: 0.835 (active)
Locus YNL322C, strain KRE1, active compounds read low
  normalized growth: 0.996
Locus YNR030W, strain Alg12, active compounds read low
  normalized growth: 0.978
[3]
  normalized growth: 1.11
Locus YPL241C, strain CIN2, active compounds read low
  normalized growth: 0.966
Locus YPR135W, strain CTF4, active compounds read low
  normalized growth: 1.06

## O=C(O)c1cccc(O)c1O
Locus YAL021C, strain ccr4, active compounds read low
  normalized growth: 1.02
Locus YAL026C, strain drs2, active compounds read low
  normalized growth: 1.02
Locus YAL030W, strain snc1, active compounds read low
  normalized growth: 1.01
Locus YBL061C, strain skt5, active compounds read low
  normalized growth: 1.03
Locus YBR009C, strain hhf1, active compounds read low
  normalized growth: 1.02
Locus YBR023C, strain chs3, active compounds read low
  normalized growth: 1.02
Locus YBR171W, strain sec66, active compounds read low
  normalized growth: 1.03
Locus YBR231C, strain swc5, active compounds read low
  normalized growth: 1.02
Locus YBR279W, strain paf1, active compounds read low
  normalized growth: 1.02
Locus YCL011C, strain gbp2, active compounds read low
  normalized growth: 1.02
Locus YCL016C, strain dcc1, active compounds read low
  normalized growth: 1.01
[4]
  normalized growth: 1.01
Locus YCL069W, strain vba3, active compounds read low
  normalized growth: 1.02
Locus YCR088W, strain abp1, active compounds read low
  normalized growth: 1.02
Locus YDL005C, strain med2, active compounds read low
  normalized growth: 1.02
Locus YDL040C, strain nat1, active compounds read low
  normalized growth: 1.02
Locus YDR001C, strain nth1, active compounds read low
  normalized growth: 1.02
Locus YDR069C, strain doa4, active compounds read low
  normalized growth: 1.02
Locus YDR137W, strain rgp1, active compounds read low
  normalized growth: 1.02
Locus YDR159W, strain sac3, active compounds read low
  normalized growth: 1.03
Locus YDR195W, strain ref2
  normalized growth: 0.997
Locus YDR297W, strain sur2, active compounds read low
  normalized growth: 1.02
Locus YDR334W, strain swr1, active compounds read low
  normalized growth: 1.02
Locus YDR335W, strain msn5, active compounds read low
  normalized growth: 1.02
Locus YDR392W, strain spt3, active compounds read low
  normalized growth: 1.04
Locus YEL003W, strain gim4, active compounds read low
  normalized growth: 1.02
Locus YEL037C, strain rad23, active compounds read low
  normalized growth: 1.02
Locus YEL061C, strain CIN8 (second series), active compounds read low
  normalized growth: 1.02
Locus YER015W, strain faa2, active compounds read low
  normalized growth: 1.03
Locus YER016W, strain bim1, active compounds read low
  normalized growth: 1.01
Locus YER111C, strain swi4, active compounds read low
  normalized growth: 1.03
Locus YER155C, strain BEM2 (second series), active compounds read low
  normalized growth: 1.04
Locus YFR010W, strain ubp6, active compounds read low
  normalized growth: 1.02
Locus YGL167C, strain pmr1, active compounds read low
  normalized growth: 1.02
Locus YGL173C, strain kem1, active compounds read low
  normalized growth: 1.03
Locus YGL227W, strain vid30, active compounds read low
  normalized growth: 1.03
Locus YGL240W, strain doc1, active compounds read low
  normalized growth: 1.02
Locus YGL253W, strain hxk2, active compounds read low
  normalized growth: 1.02
Locus YHR013C, strain ard1, active compounds read low
  normalized growth: 1.02
Locus YHR027C, strain rpn1, active compounds read low
  normalized growth: 1.01
[5]
  normalized growth: 1.06
Locus YHR079C, strain IRE1, active compounds read low
  normalized growth: 1.03
Locus YHR142W, strain chs7, active compounds read low
  normalized growth: 1.01
Locus YJL092W, strain hpr5, active compounds read low
  normalized growth: 1.02
Locus YJL095W, strain BCK1 (second series), active compounds read low
  normalized growth: 1.01
Locus YJL095W, strain BCK1, active compounds read low
  normalized growth: 1.03
Locus YJL115W, strain asf1, active compounds read low
  normalized growth: 1.03
Locus YJL129C, strain trk1, active compounds read low
  normalized growth: 1.04
Locus YJL154C, strain vps35, active compounds read low
  normalized growth: 1.02
Locus YJL164C, strain tpk1, active compounds read low
  normalized growth: 1
Locus YJL166W, strain qcr8, active compounds read low
  normalized growth: 1.02
[6]
  normalized growth: 1.03
Locus YJR066W, strain TOR1, active compounds read low
  normalized growth: 0.99
Locus YKL160W, strain elf1, active compounds read low
  normalized growth: 1.03
Locus YKR026C, strain gcn3, active compounds read low
  normalized growth: 1.03
Locus YKR091W, strain srl3, active compounds read low
  normalized growth: 1.02
Locus YLL001W, strain dnm1, active compounds read low
  normalized growth: 1.02
Locus YLL026W, active compounds read low
  normalized growth: 1.02
Locus YLL041C, strain sdh2, active compounds read low
  normalized growth: 1.02
Locus YLR027C, strain aat2, active compounds read low
  normalized growth: 1.01
Locus YLR113W, strain HOG1, active compounds read low
  normalized growth: 1.06
Locus YLR221C, strain rsa3, active compounds read low
  normalized growth: 1.01
Locus YLR258W, strain gsy2, active compounds read low
  normalized growth: 1.02
Locus YLR262C, strain YPT6 (second series), active compounds read low
  normalized growth: 1.02
Locus YLR320W, strain mms22, active compounds read low
  normalized growth: 1.03
Locus YLR342W, strain FKS1, active compounds read low
  normalized growth: 1.03
Locus YLR357W, strain rsc2, active compounds read low
  normalized growth: 1.01
Locus YLR370C, strain arc18, active compounds read low
  normalized growth: 1.01
Locus YLR384C, strain iki3, active compounds read low
  normalized growth: 1.02
Locus YML120C, strain ndi1, active compounds read low
  normalized growth: 1.01
Locus YMR058W, strain fet3, active compounds read low
  normalized growth: 1.02
Locus YMR125W, strain sto1, active compounds read low
  normalized growth: 1.04
Locus YMR129W, active compounds read low
  normalized growth: 1.03
Locus YMR205C, strain PFK2, active compounds read low
  normalized growth: 1.03
Locus YMR231W, strain pep5, active compounds read low
  normalized growth: 1.02
Locus YNL071W, strain lat1, active compounds read low
  normalized growth: 1.01
Locus YNL183C, strain NPR1, active compounds read low
  normalized growth: 0.987
Locus YNL209W, strain ssb2, active compounds read low
  normalized growth: 1.02
Locus YNL248C, strain rpa49, active compounds read low
  normalized growth: 1.01
Locus YNL322C, strain KRE1 (second series), active compounds read low
  normalized growth: 1.02
Locus YNR049C, strain mso1, active compounds read low
  normalized growth: 1.02
Locus YOR001W, strain rrp6, active compounds read low
  normalized growth: 1.03
Locus YOR070C, strain gyp1, active compounds read low
  normalized growth: 1.02
Locus YOR080W, strain dia2, active compounds read low
  normalized growth: 1.02
Locus YOR083W, strain WHI5, active compounds read low
  normalized growth: 1.03
Locus YOR106W, strain vam3, active compounds read low
  normalized growth: 1.02
Locus YOR231W, strain MKK1, active compounds read low
  normalized growth: 1.05
Locus YOR265W, strain rbl2, active compounds read low
  normalized growth: 1.01
Locus YOR270C, strain vph1, active compounds read low
  normalized growth: 1.05
Locus YOR290C, strain snf2, active compounds read low
  normalized growth: 1.03
Locus YPL051W, strain arl3, active compounds read low
  normalized growth: 1.02
Locus YPL078C, strain atp4, active compounds read low
  normalized growth: 1.03
Locus YPL106C, strain sse1, active compounds read low
  normalized growth: 1.02
Locus YPL240C, strain hsp82, active compounds read low
  normalized growth: 1.03
Locus YPL256C, strain CLN2, active compounds read low
  normalized growth: 1.05
